Data reported in the supplement of paper PMC10849652.
The full data set covers some 7,900 targets. This sample favours those with a hit. About 0.6% of all pairs of compound and target were hits. Unmarked numbers belong to inactive results.

Key:
Test in all cases: log2 fold change, soluble protein after heating vs DMSO (PISA); higher = thermal stabilisation; K562 cells, 10 uM, 30 min; active = over 0.2 and 3.5 SD of the protein, either way, in both replicates (recomputed)
[1] = compound: NC(=O)Nc1cc(-c2cccc(F)c2)sc1C(=O)N[C@H]1CCCNC1
How it was run: (§1)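 Values are thermal stability changes relative to control samples and are taken from duplicates. They are stated as log2 fold changes. Before quantification by TMTpro 16plex LC-MS/MS with equalised channel sums, K562 cells at 2×10^6 cells/mL were treated with 10 μM compound for 30 min, heated in aliquots for 3 min across 48°C-58°C, pooled, extracted in PBS with 0.5% NP-40 at 4°C, and centrifuged at 21,000xg for 90 min to give the soluble supernatant.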

[2] = compound: NC(=O)c1cnc(N[C@@H]2CCCC[C@@H]2N)nc1Nc1cccc(-n2nccn2)c1
How it was run: as §1

[3] = compound: NC1(c2ccc(-c3nc4ccn5c(=O)[nH]nc5c4cc3-c3ccccc3)cc2)CCC1
How it was run: as §1

[4] = compound: NCC(=O)Nc1ccc(-n2nc(C(F)(F)F)cc2-c2ccc3c(ccc4ccccc43)c2)cc1
How it was run: as §1

entinostat = compound: Nc1ccccc1NC(=O)c1ccc(CNC(=O)OCc2cccnc2)cc1 [entinostat]
How it was run: as §1

vorinostat = compound: O=C(CCCCCCC(=O)Nc1ccccc1)NO [vorinostat]
How it was run: as §1

citarinostat = compound: O=C(CCCCCCNC(=O)c1cnc(N(c2ccccc2)c2ccccc2Cl)nc1)NO [citarinostat]
How it was run: as §1

silmitasertib = compound: O=C(O)c1ccc2c(c1)nc(Nc1cccc(Cl)c1)c1ccncc12 [silmitasertib]
How it was run: as §1

[5] = compound: O=C1NC(=O)C(c2cnc3ccccn23)=C1c1cn2c3c(cc(F)cc13)CN(C(=O)N1CCCCC1)CC2
How it was run: as §1

[6] = compound: c1cc(OCCN2CCCCC2)cc(-c2n[nH]c3ccc(-c4nnc[nH]4)cc23)c1
How it was run: as §1

UniProt Q8NC54, sequence (Q8NC54 whole entry, looked up): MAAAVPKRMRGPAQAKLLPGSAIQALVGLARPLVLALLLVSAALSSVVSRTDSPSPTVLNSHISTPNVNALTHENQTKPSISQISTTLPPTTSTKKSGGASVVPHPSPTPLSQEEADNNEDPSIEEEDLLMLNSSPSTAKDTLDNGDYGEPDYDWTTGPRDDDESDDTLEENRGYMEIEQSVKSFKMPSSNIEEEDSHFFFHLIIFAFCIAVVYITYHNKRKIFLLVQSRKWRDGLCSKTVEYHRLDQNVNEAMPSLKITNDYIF
UniProt P33947, sequence (P33947 whole entry, looked up): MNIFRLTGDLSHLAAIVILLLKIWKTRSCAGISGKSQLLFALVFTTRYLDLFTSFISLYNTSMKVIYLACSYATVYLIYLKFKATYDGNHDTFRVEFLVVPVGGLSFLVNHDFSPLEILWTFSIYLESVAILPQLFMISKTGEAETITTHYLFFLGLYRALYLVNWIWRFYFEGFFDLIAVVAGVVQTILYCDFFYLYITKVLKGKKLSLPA
UniProt Q9BY66, sequence (Q9BY66 whole entry, looked up): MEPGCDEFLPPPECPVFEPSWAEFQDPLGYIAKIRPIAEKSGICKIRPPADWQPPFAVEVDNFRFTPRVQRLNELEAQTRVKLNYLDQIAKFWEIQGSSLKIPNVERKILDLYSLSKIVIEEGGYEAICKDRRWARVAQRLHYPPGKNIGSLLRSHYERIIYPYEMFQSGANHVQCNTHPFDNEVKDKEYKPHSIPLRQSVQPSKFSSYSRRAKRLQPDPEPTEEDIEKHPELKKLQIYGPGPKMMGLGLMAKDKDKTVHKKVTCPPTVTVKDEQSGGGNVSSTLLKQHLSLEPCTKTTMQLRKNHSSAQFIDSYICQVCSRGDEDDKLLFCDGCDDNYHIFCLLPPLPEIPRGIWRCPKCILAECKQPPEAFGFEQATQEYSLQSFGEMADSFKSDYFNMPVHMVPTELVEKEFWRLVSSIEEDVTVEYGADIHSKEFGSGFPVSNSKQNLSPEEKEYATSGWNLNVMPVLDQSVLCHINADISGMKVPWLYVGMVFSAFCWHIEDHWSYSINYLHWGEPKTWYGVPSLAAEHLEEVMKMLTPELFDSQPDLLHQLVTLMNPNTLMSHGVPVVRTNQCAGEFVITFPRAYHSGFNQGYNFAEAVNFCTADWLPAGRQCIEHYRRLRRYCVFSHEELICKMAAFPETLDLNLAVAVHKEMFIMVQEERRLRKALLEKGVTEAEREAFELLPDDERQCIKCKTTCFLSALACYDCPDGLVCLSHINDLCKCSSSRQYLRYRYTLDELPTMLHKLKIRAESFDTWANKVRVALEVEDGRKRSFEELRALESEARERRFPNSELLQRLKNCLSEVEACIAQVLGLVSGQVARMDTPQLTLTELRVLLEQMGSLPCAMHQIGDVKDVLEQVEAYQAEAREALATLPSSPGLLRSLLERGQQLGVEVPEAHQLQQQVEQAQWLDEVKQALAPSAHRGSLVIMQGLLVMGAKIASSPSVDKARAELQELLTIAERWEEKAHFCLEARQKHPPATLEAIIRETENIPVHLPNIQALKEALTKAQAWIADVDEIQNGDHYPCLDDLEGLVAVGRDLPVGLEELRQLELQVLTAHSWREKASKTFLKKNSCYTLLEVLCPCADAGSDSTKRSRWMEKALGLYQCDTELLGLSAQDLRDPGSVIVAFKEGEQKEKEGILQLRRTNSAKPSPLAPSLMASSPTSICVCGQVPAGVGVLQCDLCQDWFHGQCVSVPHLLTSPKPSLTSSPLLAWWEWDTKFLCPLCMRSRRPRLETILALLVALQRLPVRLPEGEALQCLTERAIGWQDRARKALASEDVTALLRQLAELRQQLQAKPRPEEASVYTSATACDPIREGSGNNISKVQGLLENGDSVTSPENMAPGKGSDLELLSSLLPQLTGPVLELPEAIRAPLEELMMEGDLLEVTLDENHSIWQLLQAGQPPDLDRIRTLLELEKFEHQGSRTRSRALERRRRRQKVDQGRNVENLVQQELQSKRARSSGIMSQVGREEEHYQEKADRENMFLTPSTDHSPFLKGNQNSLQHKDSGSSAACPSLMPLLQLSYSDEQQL
UniProt Q6P9B6, sequence (Q6P9B6 whole entry, looked up): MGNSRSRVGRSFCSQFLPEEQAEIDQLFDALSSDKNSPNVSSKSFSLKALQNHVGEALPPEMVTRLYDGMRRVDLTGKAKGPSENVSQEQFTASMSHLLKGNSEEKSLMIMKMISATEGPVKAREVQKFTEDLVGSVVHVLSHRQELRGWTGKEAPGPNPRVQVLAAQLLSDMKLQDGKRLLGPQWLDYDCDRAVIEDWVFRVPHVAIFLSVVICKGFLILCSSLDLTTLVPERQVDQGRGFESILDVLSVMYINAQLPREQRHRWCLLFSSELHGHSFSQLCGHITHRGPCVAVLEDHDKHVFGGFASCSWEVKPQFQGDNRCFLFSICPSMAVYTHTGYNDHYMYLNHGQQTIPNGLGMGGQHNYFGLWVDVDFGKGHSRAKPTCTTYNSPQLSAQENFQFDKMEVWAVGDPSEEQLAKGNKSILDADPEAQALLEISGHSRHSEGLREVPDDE
UniProt P01116, sequence (P01116 whole entry, looked up): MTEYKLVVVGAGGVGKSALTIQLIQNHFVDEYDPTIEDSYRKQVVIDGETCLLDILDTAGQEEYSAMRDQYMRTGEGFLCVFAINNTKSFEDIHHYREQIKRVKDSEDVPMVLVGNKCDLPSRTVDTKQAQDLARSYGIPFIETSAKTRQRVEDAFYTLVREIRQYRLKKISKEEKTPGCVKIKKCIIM
UniProt P07948, sequence (P07948 whole entry, looked up): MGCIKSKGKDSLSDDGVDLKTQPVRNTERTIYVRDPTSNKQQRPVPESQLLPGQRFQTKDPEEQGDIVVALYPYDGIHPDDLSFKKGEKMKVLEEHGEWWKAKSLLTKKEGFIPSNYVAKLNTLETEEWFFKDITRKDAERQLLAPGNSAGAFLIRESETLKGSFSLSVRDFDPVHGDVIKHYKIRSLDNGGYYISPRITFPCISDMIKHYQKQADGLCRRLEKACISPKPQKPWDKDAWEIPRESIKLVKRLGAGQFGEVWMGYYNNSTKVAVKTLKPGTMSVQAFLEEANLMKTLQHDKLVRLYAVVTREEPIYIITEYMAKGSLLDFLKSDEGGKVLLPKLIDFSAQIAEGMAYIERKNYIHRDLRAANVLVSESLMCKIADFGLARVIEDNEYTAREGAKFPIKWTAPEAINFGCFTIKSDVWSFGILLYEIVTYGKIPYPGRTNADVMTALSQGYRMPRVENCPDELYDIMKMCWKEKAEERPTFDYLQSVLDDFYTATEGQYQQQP
UniProt P01130, sequence (P01130 whole entry, looked up): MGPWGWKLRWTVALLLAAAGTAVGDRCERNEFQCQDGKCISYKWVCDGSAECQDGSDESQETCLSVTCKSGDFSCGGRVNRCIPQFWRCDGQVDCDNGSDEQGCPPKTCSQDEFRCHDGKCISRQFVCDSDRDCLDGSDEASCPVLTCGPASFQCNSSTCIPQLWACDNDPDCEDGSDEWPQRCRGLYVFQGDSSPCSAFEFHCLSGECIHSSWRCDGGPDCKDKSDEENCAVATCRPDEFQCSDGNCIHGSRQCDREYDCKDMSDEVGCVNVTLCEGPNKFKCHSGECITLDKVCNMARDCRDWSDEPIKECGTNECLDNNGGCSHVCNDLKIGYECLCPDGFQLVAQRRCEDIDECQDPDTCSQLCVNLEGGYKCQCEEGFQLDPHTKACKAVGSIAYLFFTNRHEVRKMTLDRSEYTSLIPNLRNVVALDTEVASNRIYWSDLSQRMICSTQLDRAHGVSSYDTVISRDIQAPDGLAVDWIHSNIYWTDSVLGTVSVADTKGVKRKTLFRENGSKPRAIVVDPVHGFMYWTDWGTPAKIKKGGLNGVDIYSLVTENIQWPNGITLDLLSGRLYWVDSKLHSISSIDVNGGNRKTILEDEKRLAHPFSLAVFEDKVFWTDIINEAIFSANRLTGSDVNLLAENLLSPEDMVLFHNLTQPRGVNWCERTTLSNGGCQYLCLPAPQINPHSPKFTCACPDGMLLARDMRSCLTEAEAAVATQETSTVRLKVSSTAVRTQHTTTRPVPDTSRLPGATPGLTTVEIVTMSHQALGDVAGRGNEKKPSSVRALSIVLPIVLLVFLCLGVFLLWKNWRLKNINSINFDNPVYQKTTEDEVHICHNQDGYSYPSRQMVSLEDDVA
UniProt Q8TBB5, sequence (Q8TBB5 whole entry, looked up): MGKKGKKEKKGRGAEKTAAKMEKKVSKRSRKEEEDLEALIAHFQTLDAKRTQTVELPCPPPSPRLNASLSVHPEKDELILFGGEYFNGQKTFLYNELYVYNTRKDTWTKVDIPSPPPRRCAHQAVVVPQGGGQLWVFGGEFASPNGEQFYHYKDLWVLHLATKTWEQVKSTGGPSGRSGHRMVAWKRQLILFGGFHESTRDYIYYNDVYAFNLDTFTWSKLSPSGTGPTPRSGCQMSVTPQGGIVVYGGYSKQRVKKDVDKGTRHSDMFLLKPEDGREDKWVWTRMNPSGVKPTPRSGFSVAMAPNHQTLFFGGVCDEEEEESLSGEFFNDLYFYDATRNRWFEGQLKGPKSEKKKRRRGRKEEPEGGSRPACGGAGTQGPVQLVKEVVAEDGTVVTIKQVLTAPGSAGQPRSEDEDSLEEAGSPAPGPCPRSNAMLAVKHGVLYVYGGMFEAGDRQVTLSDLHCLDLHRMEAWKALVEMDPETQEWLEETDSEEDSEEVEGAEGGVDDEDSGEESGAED
UniProt Q8WWC4, sequence (Q8WWC4 whole entry, looked up): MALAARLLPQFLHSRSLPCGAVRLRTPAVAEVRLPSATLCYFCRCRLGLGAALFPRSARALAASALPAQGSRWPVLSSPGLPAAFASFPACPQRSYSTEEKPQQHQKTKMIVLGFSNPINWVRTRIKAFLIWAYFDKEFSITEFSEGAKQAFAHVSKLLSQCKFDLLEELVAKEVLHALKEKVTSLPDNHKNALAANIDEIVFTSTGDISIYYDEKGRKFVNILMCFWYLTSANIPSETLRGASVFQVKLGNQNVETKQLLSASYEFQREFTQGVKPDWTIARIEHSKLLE
UniProt Q9BRT3, sequence (Q9BRT3 whole entry, looked up): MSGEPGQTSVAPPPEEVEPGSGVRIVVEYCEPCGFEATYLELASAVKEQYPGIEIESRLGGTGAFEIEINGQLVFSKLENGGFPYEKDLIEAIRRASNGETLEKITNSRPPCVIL

Target | log2 fold change [1] | log2 fold change [2] | log2 fold change [3] | log2 fold change [4] | log2 fold change (entinostat) | log2 fold change (vorinostat) | log2 fold change (citarinostat) | log2 fold change (silmitasertib) | log2 fold change [5] | log2 fold change [6]
LMNB1 (UniProt P20700) | 0.094 | -0.073 | 0.078 | -0.018 | 0.024 | -0.029 | 0.033 | 0.097 | -0.105 | -0.072
KRAS isoform 2 (UniProt P01116) | -0.07 | 0.039 | 0.091 | 0.061 | -0.015 | -0.032 | -0.018 | 0.001 | -0.019 | -0.032
LRBA (UniProt P50851) | 0.002 | -0.058 | -0.146 | -0.039 | 0.016 | 0.049 | 0.034 | 0.033 | -0.025 | -0.026
MGST3 (UniProt O14880) | -0.04 | -0.07 | 0.076 | 0.009 | -0.047 | -0.043 | -0.005 | -0.011 | -0.025 | -0.056
IPO7 (UniProt O95373) | 0.024 | -0.099 | -0.145 | -0.069 | 0.036 | 0.055 | 0.056 | 0.015 | -0.004 | -0.09
LARP1 (UniProt Q6PKG0) | -0.064 | 0.002 | 0.051 | -0.04 | 0.02 | 0.043 | -0.025 | 0.028 | 0.113 | -0.133
LSR (UniProt Q86X29) | -0.135 | 0.066 | 0.066 | 0.039 | -0.054 | -0.027 | 0.006 | -0.036 | 0.03 | -0.012
INTS7 (UniProt Q9NVH2) | -0.076 | 0.037 | 0.001 | -0.045 | -0.095 | 0.049 | -0.007 | 0.055 | 0.092 | 0.01
MEAK7 (UniProt Q6P9B6) | -0.011 | -0.117 | -0.122 | -0.025 | 0.027 | 0.069 | 0.053 | -0.028 | -0.021 | 0.016
MAGEA9 (UniProt P43362) | -0.017 | -0.027 | -0.243 | 0.033 | 0 | 0.132 | 0.013 | 0.052 | -0.079 | -0.106
KHDRBS1 (UniProt Q07666) | -0.013 | -0.038 | -0.009 | -0.034 | -0.025 | 0.037 | 0.099 | 0.018 | 0.039 | -0.064
IMMT isoform 4 (UniProt Q16891) | -0.022 | -0.083 | -0.132 | -0.056 | 0.021 | 0.008 | 0.007 | -0.038 | -0.031 | -0.035
KDM1A isoform 2 (UniProt O60341) | 0.055 | -0.038 | -0.063 | 0.012 | 0.155 | 0.135 | 0.007 | 0 | -0.063 | -0.064
MAIP1 (UniProt Q8WWC4) | -0.061 | -0.06 | -0.129 | -0.009 | -0.015 | 0.017 | 0.076 | -0.012 | -0.085 | -0.012
MIEF1 (UniProt L0R8F8) | 0.085 | 0.094 | 0.047 | 0.002 | 0.007 | -0.012 | 0.039 | -0.021 | -0.063 | -0.056
KDM5D isoform 3 (UniProt Q9BY66) | -0.038 | -0.012 | -0.134 | -0.025 | 0.135 | 0.006 | 0.198 | 0.176 | 0 | -0.096
ILF2 (UniProt Q12905) | -0.02 | 0.024 | 0.121 | 0.109 | -0.049 | -0.059 | -0.037 | 0.13 | 0.378 | -0.18
KCT2 (UniProt Q8NC54) | 0.047 | -0.029 | -0.378 (active) | 0.013 | -0.054 | 0.022 | 0.05 | 0.035 | 0.047 | -0.02
LYPLA2 (UniProt O95372) | 0.02 | 0.043 | -0.031 | 0.09 | 0.114 | -0.065 | 0.018 | -0.048 | 0 | 0.036
MIEN1 (UniProt Q9BRT3) | 0.045 | 0.003 | -0.013 | 0.001 | 0.016 | -0.042 | -0.007 | 0.004 | -0.131 | 0.057
MCU (UniProt Q8NE86) | 0.005 | -0.059 | -0.142 | -0.131 | 0.034 | -0.013 | 0.075 | -0.007 | -0.034 | -0.052
KIF13A (UniProt Q9H1H9) | -0.049 | -0.008 | -0.078 | -0.064 | 0.04 | -0.178 | -0.041 | 0 | -0.005 | -0.061
MCUR1 (UniProt Q96AQ8) | -0.043 | -0.048 | 0.011 | 0.01 | -0.028 | -0.026 | -0.001 | -0.023 | -0.036 | -0.018
MAGI1 (UniProt Q96QZ7) | -0.069 | -0.042 | 0.003 | -0.022 | 0.019 | 0.07 | 0.022 | 0.125 | 0.035 | -0.081
KDELR2 (UniProt P33947) | -0.071 | 0.063 | -0.073 | -0.133 | -0.02 | -0.238 | -0.026 | -0.018 | -0.031 | -0.097
MICU1 isoform 3 (UniProt Q9BPX6) | -0.048 | -0.022 | -0.012 | 0.039 | 0.016 | 0.017 | 0.053 | 0.117 | 0.027 | -0.085
LYN (UniProt P07948) | 0.385 (active) | 0.048 | -0.048 | -0.016 | -0.006 | 0.058 | 0.017 | 0.176 | 0.022 | 0.143
LDLR (UniProt P01130) | 0.005 | 0.093 | 0.008 | 0.124 | 0.057 | -0.038 | -0.035 | 0.074 | 0.019 | -0.071
KLHDC4 (UniProt Q8TBB5) | 0.013 | -0.006 | 0.224 | -0.105 | -0.055 | -0.014 | 0.042 | -0.003 | 0.125 | -0.036
IGF2R (UniProt P11717) | -0.032 | 0.03 | -0.546 (active) | 0.006 | -0.008 | 0 | 0.07 | 0.021 | -0.063 | -0.184
